Source: PubChem BioAssay
ALDH1A1 block: ALDH1A1 (human) enzyme inhibition; P00352; Purified ALDH1A1, NADH fluorescence, propionaldehyde substrate; Potency, µM (titrated, usually from 75.3 µM), hits mostly inhibitors; hit rate 7.3% among 220,000; AID 1030; active = well fitted inhibition curve with a large enough effect, not every such curve was filed as active; inconclusive = small, poorly fitted or top-dose-only effect, or another doubt; inactive = no such curve, though single readings can be large or run the other way
NPSR antag: neuropeptide S receptor (human) antagonism, cAMP | Q6W5P4 | CHO-NPSR cells, cAMP TR-FRET, antagonist mode | Potency, µM (doses to about 38.3 µM), hits mostly inhibitors | hit rate 1% among 220,000 | AID 1461; also: nearly all actives have a fitted effect of over 50% in size
IMPase cell inh: membrane-permeable compound that blocks inositol monophosphatase. P97697. CHO-M1 cells, IP1 accumulation, HTRF TR-FRET ratio. inhibition (IP1 accumulation), % at 46.1 µM. 120,000 tested, under 10 active. AID 901; active = well fitted curve in the direction sought with a large enough effect in the signal ratio, not every such curve was filed as active; inconclusive = small, poorly fitted or top-dose-only effect, or a change in a side signal; inactive = no such curve, though single readings can be large or run the other way; the % refers to the signal ratio;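 also: cells stimulated with carbachol in lithium chloride buffer; higher means more IMPase inhibition seen as more IP1 and lower FRET ratio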
Target sequence (P97697 whole entry, looked up): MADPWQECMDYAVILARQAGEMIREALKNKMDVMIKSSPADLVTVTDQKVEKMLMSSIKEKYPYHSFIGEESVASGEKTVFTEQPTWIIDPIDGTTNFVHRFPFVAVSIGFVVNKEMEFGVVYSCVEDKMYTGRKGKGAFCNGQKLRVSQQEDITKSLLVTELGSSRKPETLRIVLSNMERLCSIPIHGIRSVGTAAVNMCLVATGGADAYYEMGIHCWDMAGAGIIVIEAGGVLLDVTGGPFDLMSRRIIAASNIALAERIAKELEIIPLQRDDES
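Elevated IP1 in lysates lowers TR-FRET signal (665/620 ratio and 620 channel reported). Cells were CHO-M1, given carbachol (50 uM as added) plus 50mM LiCl, pH 7.4, 30 min, 37C; compounds titrated up to 46 uM; AC50 by Hill equation.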
IMPase Li inh: IMPase inhibition in cells with lithium potentiation. CHO-M1 cells, IP1 TR-FRET (IP-One), carbachol + lithium. Potency, µM (highest dose often 59.4 µM), usual class: inhibitors. hit rate 0.35% among 210,000. AID 1457;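 also: IP1 builds up when IMPase is blocked and the TR-FRET signal falls; nearly all actives have a fitted effect of over 50% in size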
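CHO-M1, 2000 cells/well, 16–30 h culture; cpd + low Li+, 30 min 37C; lysis with d2-IP1/Eu-anti-IP1 Ab, 10 min RT; TR-FRET 665/620 ratio and 620 channel; AC50 via Hill.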
HPGD block: HPGD (human) dehydrogenase inhibition. hit rate 4.3% among 150,000. AID 894. purified HPGD, NADH fluorescence kinetic, PGE2 substrate. P15428. Potency, µM, hits mostly inhibitors; active = well fitted inhibition curve with a large enough effect, not every such curve was filed as active; inconclusive = small, poorly fitted or top-dose-only effect, or another doubt; inactive = no such curve, though single readings can be large or run the other way
Target sequence (P15428 whole entry, looked up): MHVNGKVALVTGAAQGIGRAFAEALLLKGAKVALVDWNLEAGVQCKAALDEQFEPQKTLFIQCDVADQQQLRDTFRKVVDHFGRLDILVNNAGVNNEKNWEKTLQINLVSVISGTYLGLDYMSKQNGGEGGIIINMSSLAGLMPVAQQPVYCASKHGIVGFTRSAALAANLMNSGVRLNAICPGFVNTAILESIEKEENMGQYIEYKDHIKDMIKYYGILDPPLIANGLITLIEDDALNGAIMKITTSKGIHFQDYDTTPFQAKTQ
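20 nM HPGD preincubated 15 min at room temperature with compound in 50 mM Tris-HCl pH 8, 0.01% Tween 20. Started with 1 mM NAD+ and 30 uM prostaglandin E2; NADH fluorescence (360/450 nm) read 5 times over 30-s intervals, last minus first.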
12-hLO inh: blocks human 12-lipoxygenase activity. purified 12-hLO, xylenol orange hydroperoxide absorbance. Potency, µM (highest dose often 57.1 µM), hits mostly inhibitors. P18054. hit rate 0.12% among 150,000; also: nearly all actives have a fitted effect of over 55% in size
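Xylenol orange chromogenic assay: hydroperoxide from 12hLO oxidises Fe(II), giving red-shifted Fe(III)-XO absorbance. Conditions: 150 nM enzyme, 40 uM arachidonic acid, 25 mM Hepes pH 7.0, 0.01% Triton X-100, 30 min, room temperature.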
A number is an active result; n = inactive; u = inconclusive; x = no result shown; [ ] = another dose, or the depositor's remark. Sampled rows, rich in hits. Any-hit rate of the full collection: about 8.9%. Unless noted, calls follow the shape of the dose curve; as a rule, active = well fitted curve in the direction sought with a large enough effect; inconclusive = small, poorly fitted or top-dose-only effect, or another doubt; inactive = no such curve, though single readings can be large; an effect the other way counts as inactive or inconclusive.

SMILES	ALDH1A1 block	NPSR antag	IMPase cell inh	IMPase Li inh	HPGD block	12-hLO inh
Cc1ccc(S(=O)(=O)N2CCCCC2)cc1NC(=O)c1ccc2c(=O)n3c(nc2c1)CCCCC3	14.1µM	n	x	n	n	n
Cn1c(COc2ccccc2)nnc1SCCSc1nnc(COc2ccccc2)n1C	n	n	n	n	n	n
CCCN1C(=O)/C(=C/c2c(N3CCNC(=O)C3CC(=O)OCC)nc3c(C)cccn3c2=O)SC1=S (stereo not drawn)	x	13µM	x	x	x	x
COc1ccc2[nH]c(I)c(CCNC(C)=O)c2c1	n	x	n	n	n	n
O=[N+]([O-])c1ccccc1C1Nc2cccc3cccc(c23)N1	n	n	n	n	n	n
O=C(CN1CCN(c2ccccn2)CC1)Nc1cccc(S(=O)(=O)N2CCOCC2)c1	n	n	x	x	x	x
Cc1ccc(-c2csc3nc(CN(C)Cc4ccccc4)[nH]c(=O)c23)cc1	u	n	x	n	x	x
CCCS(=O)(=O)N1CCC(C(=O)NC2CCC(C)CC2)CC1 (stereo not drawn)	13µM	n	n	x	x	n
N#CC(C#N)=C1C=CC=CN1/C(=C\c1ccccc1Cl)C(=O)c1ccccc1	u	7.94µM	x	n	7.94µM	n
Cc1ccc(C2/C(=C(/O)c3cnn(-c4ccccc4)c3C)C(=O)C(=O)N2CCN2CCOCC2)o1 (stereo not drawn)	7.9µM	n	n	n	n	n
COc1ccc(C2CC(c3ccccc3)=NN2C(=S)Nc2ccccc2)cc1 (stereo not drawn)	n	n	x	n	x	x
COc1ccc(Nc2nnc(-c3cc4c(ccc5ccccc54)oc3=O)s2)cc1	x	x	n	x	x	x
O=C1CC(N2CCN(c3ccccn3)CC2)C(=O)N1c1ccc(Cl)cc1 (stereo not drawn)	25.1µM	n	x	n	x	x
Cc1ccc(S(=O)(=O)Oc2ccc(/C=C(/NC(=O)c3ccccc3)C(=O)NCC(=O)O)cc2)cc1	5µM	n	x	n	x	x
Cc1noc(NS(=O)(=O)c2ccc(NC(=O)CSc3nc4c(cc3C#N)CCC4)cc2)c1C	u	n	n	n	32µM	n
Cc1cc(N2CCN(c3ccccc3)CC2)n2nnnc2n1	n	n	n	n	n	n
O=C1CCCC(=O)C1Sc1ccc(Cl)cc1	n	n	x	n	x	x
C/C(=C\C(=O)Nc1nccs1)c1ccccc1	n	n	u	n	15.8µM	n
CCC1(c2ccc(Cl)cc2)NC(=S)N(c2ccc(C)c(C)c2)N1 (stereo not drawn)	x	n	x	x	x	x
CCOC(=O)CN1CC23C=CC(O2)C(C(=O)NCc2ccc(C)cc2)C3C1=O (stereo not drawn)	n	n	n	n	16µM	n
COc1cccc(OC)c1C(=O)NC(=S)Nc1cc(-c2nc3ccccc3[nH]2)ccc1Cl	22.4µM	n	n	n	n	n
CC(C)=CC1C=C(C)C(C)C2C(=O)NNC(=O)C12 (stereo not drawn)	3.5µM	u	n	n	n	n
COC(=O)COc1ccc2c(-c3cccc([N+](=O)[O-])c3)cc(=O)oc2c1	u	n	n	n	n	n
CCOc1ccc(/C=N/NC(=S)NC2CC3C=CC2C3)cc1 (stereo not drawn)	n	n	x	x	x	x
O=C(OCn1ncc(Br)c(Br)c1=O)c1c(F)cccc1F	0.5µM	2.5µM	n	8.9µM	28µM	n
SMILES	ALDH1A1 block	NPSR antag	IMPase cell inh	IMPase Li inh	HPGD block	12-hLO inh
O=C(CC(c1ccccc1)c1cc(Br)ccc1O)N1CCCCC1 (stereo not drawn)	x	n	x	x	x	x
COc1cc(C(=O)NCC(=O)N/N=C/c2ccccn2)cc(OC)c1OC	n	n	x	n	x	x
O=C(N/N=C/c1ccc[nH]1)c1cc(-c2cccs2)nc2ccccc12	15.8µM	n	x	n	x	x
COc1ccc(-c2ccc(C(=S)N3CCN(C(C)=O)CC3)o2)cc1	11.2µM	n	n	n	11.2µM	n
COc1ccccc1N(O)C1CC(=O)N(c2ccc(Br)cc2)C1=O (stereo not drawn)	18µM	n	n	n	28µM	u
COc1ccc(C(Cl)=C(c2ccc(OC)cc2)c2ccc(OC)cc2)cc1	n	7.9µM	n	n	n	n
O=C(c1cc2c(s1)-c1ccccc1OC2)N1CCN(c2ccccn2)CC1	u	n	u	10µM	u	n
O=C1CSC(c2ccc(Cl)cc2)N1C1CCCCC1 (stereo not drawn)	n	u	n	n	n	n
Cc1ccc(S(=O)(=O)NN=C2CCN(Cc3ccccc3)CC2)cc1	3.55µM	n	x	n	n	n
CCOC(=O)c1sc(=S)n(-c2ccccc2)c1C	x	n	x	x	x	x
CSc1cccc(NC(=O)c2c(Cl)cnn2C)c1	n	n	u	n	n	n
O=C(CSc1nnnn1Cc1ccccc1)Nc1ccc2c(c1)OCO2	n	n	n	n	n	n
Cc1ccc(Oc2ccc(NC(=O)c3ccco3)cc2)cc1	u	n[7.67 µM]	n	n	u	n
COCCn1nnnc1C(c1ccc(OC)cc1OC)N1CCN(c2ccccc2)CC1 (stereo not drawn)	7.9µM	n	n	n	n	n
CCCNC(=O)C(Cc1ccccc1)NS(=O)(=O)c1ccc2c(c1)CCC(=O)N2 (stereo not drawn)	n	n	n	n	n	n
O=C(NC1CC1)c1cc(F)c(F)cc1Cl	n	n	n	n	22µM	n
O=S(=O)(CCSc1ccccn1)c1nc2ccccc2s1	0.22µM	n	n	n	n	n
CC1(c2ccccc2)CC(C)(C)N2C(=O)/C(=C3\SC(=S)NC3=O)c3cccc1c32 (stereo not drawn)	n	5.01µM	n	n	n	n
NC(=O)C(=O)NN=C1CCC(c2ccccc2)CC1 (stereo not drawn)	n	n	x	n	n	n
Cc1nc(N2CCN(C(=O)CCC(=O)O)CC2)c2c(C)c(C)sc2n1	n	n	n	n	35.5µM	n
O=C1OC(NCc2cccnc2)(c2ccc(Cl)cc2)c2ccccc21 (stereo not drawn)	n	n	x	n	x	x
Nc1cccc(-c2nnc3n2CCCCC3)c1	n	n	x	n	x	x
COc1cccc(C(=O)Nc2cccc(C(=O)NC3=NN(c4c(Cl)cc(Cl)cc4Cl)C(=O)C3)c2)c1	n	n	n	n	n	n
COCC(=O)Nc1ncc(S(=O)(=O)c2ccc([N+](=O)[O-])cc2)s1	u	n	x	n	x	x
Cc1ccc(Nc2nnc(SCC(=O)Nc3cccc(S(=O)(=O)N4CCCCC4)c3)s2)cc1	n	n	n	n	n	n
COc1ccc(NC(=O)COC(=O)c2ccc(S(=O)(=O)N(C)c3ccccc3OC)cc2)cc1OC	n	n	x	n	x	x
COc1ccc(S(=O)(=O)N2c3cc(Cl)ccc3Oc3nc4ccccc4nc32)cc1	n	n	n	n	n	n
Cc1cccc(NC(=S)NCCN2CCOCC2)c1C	n	n	x	n	n	n
Cc1ccc(Cl)cc1-c1ccc(C=Nc2ccc(N3CCOCC3)cc2)o1	10µM	n	x	u	u	u
